# HSF-1 act = increases HSF-1 driven luciferase reporter signal; activation, % at 9 µM; AID 504408; 300,000 tested, 1.7% active; NIH3T3-HGL HSF-1 luciferase reporter, MG132, 8 h; 100% = twice DMSO control signal;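 active = mean replicate activation of at least 50% with a set share of replicates each reaching 50%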;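 also: 0% = median of the neutral control wells and 100% = twice that signal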
# GAA850 FXN act = frataxin GAA850 promoter activation. HEK293 lucGAA850 FXN promoter luciferase reporter, 24 h; percent of 10 µM SAHA response. activation, % at 6 µM. 360,000 tested, 0.56% active;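 active = activation above the average of all compounds screened plus 3 SD, cutoff fixed separately per campaign, cut at about 7.5% in these data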;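 also: 0% = DMSO wells and 100% = 10 µM SAHA wells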
# AHR act = activators of human aryl hydrocarbon receptor; activation, % at 5 µM; AHR-responsive luciferase reporter cells, luminescence; P35869; 320,000 tested, 2.5% active; in the data active = activation above about 47%;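 also: 0% = vehicle wells and 100% = reference agonist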
# Target sequence (P35869 whole entry, looked up): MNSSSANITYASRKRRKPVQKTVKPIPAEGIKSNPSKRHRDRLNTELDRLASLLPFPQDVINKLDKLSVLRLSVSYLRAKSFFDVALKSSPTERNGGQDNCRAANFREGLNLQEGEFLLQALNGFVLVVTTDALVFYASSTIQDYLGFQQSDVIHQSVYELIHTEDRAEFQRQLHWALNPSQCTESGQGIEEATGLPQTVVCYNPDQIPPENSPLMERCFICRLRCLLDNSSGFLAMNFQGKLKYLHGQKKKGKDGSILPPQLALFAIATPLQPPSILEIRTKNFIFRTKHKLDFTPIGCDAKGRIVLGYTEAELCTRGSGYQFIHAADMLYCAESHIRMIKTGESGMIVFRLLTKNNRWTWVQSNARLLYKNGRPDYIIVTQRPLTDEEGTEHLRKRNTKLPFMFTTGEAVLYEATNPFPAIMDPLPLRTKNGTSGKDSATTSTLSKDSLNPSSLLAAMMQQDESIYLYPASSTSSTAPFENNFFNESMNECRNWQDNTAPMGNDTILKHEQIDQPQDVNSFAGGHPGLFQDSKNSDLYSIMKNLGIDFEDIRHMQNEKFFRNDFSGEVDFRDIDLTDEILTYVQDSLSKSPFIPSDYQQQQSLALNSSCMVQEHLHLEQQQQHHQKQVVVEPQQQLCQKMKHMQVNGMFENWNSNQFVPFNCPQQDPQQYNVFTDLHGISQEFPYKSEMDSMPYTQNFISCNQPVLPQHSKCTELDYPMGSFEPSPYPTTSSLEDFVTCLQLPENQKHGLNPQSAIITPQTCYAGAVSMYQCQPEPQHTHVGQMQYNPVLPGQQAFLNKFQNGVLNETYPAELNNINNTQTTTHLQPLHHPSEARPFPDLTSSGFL
# HSF1 inhib = HSF1 inhibition; NIH3T3-HGL HSE-luciferase, MG132-induced, luminescence 8 h; stronger effect = lower value; activity change, negative = inhibition, % at 7.5 µM (by protocol); 300,000 tested, 0.77% active;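 active = more than half of replicate wells show activity change below -50%, luminescence cut by over half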;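 also: luciferase reports HSF-1 transcriptional activity via heat shock element; 0% = median of DMSO wells and -100% = zero luminescence signal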
# HSP90 refold inh = HSP90 refolding inhibition in rabbit reticulocyte lysate | luciferase refolding luminescence, 3 h | inhibition, % at 5.6 µM | 290,000 tested, 0.91% active;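 active = inhibition above the screen-wide mean plus 3 SD, computed separately per campaign, cut at about 16% in these data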;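 also: 0% = DMSO wells and 100% = 60 µM geldanamycin wells; inhibitors lower the luminescence because luciferase stays unfolded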
# DAX1 inh = inhibitors of human orphan nuclear receptor DAX1 (NR0B1). HEK293 Gal4-DAX1 luciferase reporter, luminescence. AID 504766. inhibition, % at 6.75 µM. 340,000 tested, 0.99% active;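 active = inhibition above the mean over all tested compounds plus 3 SD, cut at about 4.2% in these data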;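 also: 0% = DAX1-transfected cells with DMSO and 100% = empty-vector control cells with DMSO; inhibition shows as a rise in luminescence from relieved DAX1 repression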
# * = called active by the depositor; x = not tested or not shown. Hits are enriched below; roughly 5.9% of the tested compounds scored in any of these assays.
SMILES,HSF-1 act,GAA850 FXN act,AHR act,HSF1 inhib,HSP90 refold inh,DAX1 inh
Cc1nn(-c2nc3ccccc3s2)c(N)c1-c1ccc(Cl)cc1,49,3,77*,27,1,1
CCOC(=O)c1[nH]c2ccccc2c1NC(=S)Nc1cccc(C)c1,-13,3,72*,-7,-5,4
Cc1c(C(=O)Nc2ccc3c(c2)CCC3)cccc1[N+](=O)[O-],57*,6,-3,19,-5,1
COc1ccc(-c2csc(C(C)(O)c3ccc(F)c(F)c3)n2)cc1OC (stereo unspecified),x,3,x,x,x,x
COCCNC(=O)Cn1cnc([N+](=O)[O-])n1,-6,0,1,-5,3,2
Clc1ccc(-c2csc(Nc3cccnc3)n2)cc1,14,0,81*,5,12,2
COc1ccccc1NC(=O)c1c([N+](=O)[O-])cnn1C,6,0,61*,-3,-2,1
COc1ccc(NS(=O)(=O)c2ccc(C)c(C(=O)N(C)Cc3ccc(C)cc3)c2)cc1,12,0,2,4,x,0
COc1cc(OC)cc(C(=O)Nc2ccc3c(c2)n(C)c(=O)n3C)c1,-5,1,38,8,3,1
O=P(Cc1ccncc1)(c1ccccc1)c1ccccc1,4,-2,0,-5,0,5.9*
Cc1ccc(NC(=S)N/N=C2\CC3CC=CC23)c(C)c1 (stereo unspecified),3,1,2,-2,2,-1
CCOC(=O)CN1CC23C=CC(O2)C(C(=O)Nc2cc(OC)ccc2OC)C3C1=O (stereo unspecified),-5,-2,6,-2,-4,4.9*
CCOc1ccccc1OCC(=O)Nc1cccc(S(=O)(=O)NC2=NCCCCC2)c1,x,-1,1,x,x,1
O=C(Cc1ccccc1[N+](=O)[O-])NCc1ccc(Cl)cc1Cl,81*,4,7,39,0,1
CCOc1ccc(N(CC(=O)NC2CCCCC2)C(=O)CCC(=O)Nc2nc(C)cs2)cc1,-60,0,1,-59*,-3,1
CC(=O)c1c(C)[nH]c(C(=O)Nc2ccc(F)c(F)c2F)c1C,5,0,62*,0,-4,-1
c1ccc(-c2cc3ccccc3[nH]2)cc1,-1,1,50*,16,5,0
COc1ccc(S(=O)(=O)Nc2cc(SCC(=O)O)c(O)c3ccccc23)cc1,14,3,66*,6,7,-1
Cc1cc(C)n(-c2nc3ccccc3n3nnnc23)n1,19,0,12,1,-4,-1
COc1cc(NC(=O)C2CCCC2)c(OC)cc1Cl,-5,1,7,-3,0,0
N#C/C(=C/c1ccccc1[N+](=O)[O-])C(=O)NCc1ccco1,-9,0,20,-2,5,0
Cc1nc(NC(=O)c2cnccn2)ccc1Br,24,7,x,15,5,4.2*
Cc1cc(C)c(S(=O)(=O)Nc2ccccn2)c(C)c1,-4,0,0,-6,-1,4.3*
CSc1ccccc1C(=O)Nc1cc(C)ccc1C,58*,-1,8,21,-1,0
CCCN1CCN(CCCNC(=S)Nc2ccc3nc(N4CCN(CC)CC4)cc(C)c3c2)CC1,1,1,-2,0,1,1
SMILES,HSF-1 act,GAA850 FXN act,AHR act,HSF1 inhib,HSP90 refold inh,DAX1 inh
COc1ccc(OCc2cccc(C(=O)O)c2)cc1,-91,-1,-7,-90*,x,-6
Fc1ccc2cc(-c3ccsc3)ncc2c1,x,5,51*,x,x,2
COc1cc([N+](=O)[O-])ccc1NC(=O)c1cccc(NC(=O)C(C)C)c1,8,3,47*,-6,-3,-1
c1ccc(Nc2nc(-c3ccncc3)nc3ccccc23)cc1,-9,-3,19,-2,-5,-1
Cc1cccc(C)c1Cn1c(C)c(C(=O)NCCC#N)sc1=O,x,2,x,x,x,x
CCOC(=O)Cc1csc(NC(=O)c2sc3nc4ccc(CC)cc4cc3c2N)n1,-64,1,3,-54*,0,2
COc1ccccc1CNC(=O)[C@H](C)NC(=O)C1CCN(C(=O)[C@H](CCSC)NC(=O)OC(C)(C)C)CC1,23,-3,1,3,2,0
Cc1cc(NC(=O)Cn2cnc3sc(C)c(C)c3c2=O)no1,x,1,0,x,x,x
COP(=O)(OC)c1nc(-c2cccc3ccccc23)oc1NCc1ccccc1,87*,3,6,25,-4,4.6*
Cc1ccc(S(=O)(=O)N2CCOCC2)cc1NC(=O)COC(=O)c1cccnc1Cl,54*,0,0,6,-1,0
CS(=O)(=O)N(CC(=O)Nc1ccc2c(c1)OCO2)Cc1ccc(Cl)cc1,1,3,65*,-15,-2,0
CSc1nc(/C=C2\C=Nc3ccccc32)c(O)n1C,36,4,51*,3,-3,1
COc1ccc(Cl)cc1Nc1nc(-c2sc(NC(=O)CC(C)C)nc2C)cs1,-53,0,38,-39,5,1
CCOC(=O)CSC1=C(C#N)C(c2ccccc2C)C2=C(CCCC2=O)N1 (stereo unspecified),-89,1,3,-85*,-4,-1
Cc1cn2c(nc(=O)c3cccnc32)s1,-78,0,5,-75*,6,2
CC(C)=CCC/C(C)=C/CNC(=O)C[C@H]1C[C@H](C(=O)N2CCOCC2)[C@@]2(CCC3CCCC3)c3[nH]c4cc(-c5ccco5)ccc4c3CCN2C1=O,x,0,x,x,x,0
CC(NC(=O)/C=C/c1ccco1)c1nc2ccccc2n1Cc1c(Cl)cccc1Cl (stereo unspecified),33,2,5,23,3,-1
COc1ccc(Cl)cc1NC(=O)NCc1ccc2c(c1)OCO2,6,0,76*,4,-1,0
Cc1c(C(=O)NCCc2ccccc2)oc2ccc(S(=O)(=O)N3CCOCC3)cc12,11,-2,5,11,3,0
COc1cc(NC(=O)c2cccc(C)c2)c(OC)cc1NC(=O)CN1CCOCC1,-1,0,20,3,-4,-1
CC(C)Oc1ccc(C(=O)O)cc1,-91,4,0,-89*,3,1
COc1ccc(N2CCN(CC(O)COCCOc3ccc(Br)cc3)CC2)cc1 (stereo unspecified),-74,2,2,-66*,-1,0
O=C(CC(O)CCc1ccccc1)c1ccc(O)cc1 (stereo unspecified),x,3,5,x,x,8.4*
COc1cccc(CCc2nnc(CCC(=O)N(C)C3CC(C)(C)NC(C)(C)C3)o2)c1,-29,0,0,-8,-4,0
Cc1ccc2ccccc2c1C(O)c1ncc(-c2cccc(C(F)(F)F)c2)[nH]1 (stereo unspecified),x,1,x,x,x,x
COc1ccc(/C(C)=N/Nc2nc3ccccc3n3cnnc23)cc1OC,-6,x,61*,-11,2,x
COc1ccccc1C(=O)Nc1nc2cc3c(cc2s1)OCCO3,1,3,11,-3,-2,1
